Screening data: PubChem, National Center for Advancing Translational Sciences (NCATS)
AmpC inh detg = qHTS Inhibitors of AmpC Beta-Lactamase (assay with detergent); 0.041% of 370,000 active; AmpC hydrolysis of nitrocefin, absorbance 480 nm, 0.01% Triton; Potency, µM (top dose mostly 114 µM), without a hit: at the top dose activity change, negative = inhibition, hits mostly inhibitors; P00811; AID 485294, 2010;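 note: 0% = no-compound wells and -100% = no-enzyme wells; nearly all actives have a fitted effect of over 25% in size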
Target sequence (P00811 whole entry, looked up): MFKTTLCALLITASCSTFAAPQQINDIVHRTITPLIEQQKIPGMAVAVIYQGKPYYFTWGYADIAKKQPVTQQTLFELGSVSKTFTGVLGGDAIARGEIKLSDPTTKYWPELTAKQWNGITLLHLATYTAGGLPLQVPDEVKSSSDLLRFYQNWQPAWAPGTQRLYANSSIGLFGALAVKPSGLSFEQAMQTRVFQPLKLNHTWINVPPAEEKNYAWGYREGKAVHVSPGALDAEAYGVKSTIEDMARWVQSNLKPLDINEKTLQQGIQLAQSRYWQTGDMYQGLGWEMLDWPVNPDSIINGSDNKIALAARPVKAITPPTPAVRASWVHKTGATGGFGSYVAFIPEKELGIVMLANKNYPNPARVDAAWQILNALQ
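AmpC (5.3 nM in the dispensed reagent) in 20 mM phosphate pH 7.0 with 0.01% (detergent screen) or 0.0001% Triton X-100 was preincubated with compounds for 15 min at room temperature. Nitrocefin was then added from an 800 uM solution, and hydrolysis was followed at 480 nm.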
AmpC inh no detg = qHTS Inhibitors of AmpC Beta-Lactamase (assay without detergent). Potency, µM (top dose mostly 57.1 µM), without a hit: top-dose activity change, negative = inhibition, usual class: inhibitors. 0.52% of 330,000 active. P00811. AID 485341, 2010. AmpC nitrocefin hydrolysis, absorbance 480 nm, 0.0001% Triton;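 note: plate controls were no compound for no effect and no enzyme for full effect; nearly all actives have a fitted effect of over 20% in size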
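20 mM phosphate pH 7.0 + 0.01% (detergent screen) or 0.0001% Triton X-100; 5.3 nM AmpC reagent; cpd preinc 15 min RT; nitrocefin (800 uM stock) to start; A480 q20 s × 4 min; Activity was normalised to no-enzyme and no-compound control wells.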
SARS PLpro yeast = qHTS of Yeast-based Assay for SARS-CoV PLP; S. cerevisiae expressing SARS-CoV PLpro, growth rescue; 0.19% of 330,000 active; Potency, µM (series often up to 32.9 µM), for inactives: top-dose activity, positive = growth rescue, most hits filed as activators; calls by dose curve; note: 0% is about no effect; nearly all actives have a fitted effect of over 55% in size
Sm TGR block = qHTS Assay for the Inhibitors of Schistosoma Mansoni Peroxiredoxins; Schistosoma mansoni thioredoxin glutathione reductase (TGR), Q962Y6; 3% of 360,000 active; Potency, µM (top dose mostly 114 µM), inactives show top-dose activity change, negative = inhibition, actives largely listed as inhibitors; purified TGR, DTNB reduction, TNB absorbance 405 nm; note: % is set by controls: 0 for no effect and ±100 for the full control effect; nearly all actives have a fitted effect of over 60% in size
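TGR 20 nM + NADPH 100 uM (dispensed conc.), cpd preinc 15 min RT; start with NADPH (500 uM addition) then DTNB (15 mM addition). Kinetic TNB absorbance, 405 nm filter. Four-parameter Hill fit across titration.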
Pf growth 96h = Primary qHTS for delayed death inhibitors of the malarial parasite plastid, 96 hour incubation. 6.9% of 320,000 active. Potency, µM (series often up to 28.7 µM), inactives show top-dose activity change, negative = inhibition, usual class: inhibitors. P. falciparum luciferase reporter growth, 96 h; note: % is set by controls: 0 for no effect and ±100 for the full control effect
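96 h incubation, 37 C, 5% CO2, of luciferase-reporter P. falciparum-infected RBCs (2% hematocrit, 0.05% parasitemia final) with test compounds; endpoint luminescence.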
Pf growth 48h = Primary qHTS for delayed death inhibitors of the malarial parasite plastid, 48 hour incubation | P. falciparum luciferase growth in erythrocytes, 48 h | Potency, µM (doses to about 28.7 µM), for the others: top-dose activity change, negative = inhibition, hits mostly inhibitors | 5.9% of 310,000 active; note: % is set by controls: 0 for no effect and ±100 for the full control effect
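Parasite viability was followed by luminescence of a genomically integrated firefly luciferase. Cultures held 0.1% parasitemia at 2% hematocrit (final), incubated under 5% CO2 at 37 C.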
* = called active by the depositor; ? = inconclusive; · = not tested or not shown; [ ] = remark or other dose. This is a sample that favours compounds with a hit; in the whole collection about 12% have one here. Unless noted, calls come from the whole dose curve; as a rule, active = well fitted curve in the direction sought with a large enough effect; inconclusive = small, poorly fitted or top-dose-only effect, or another doubt; inactive = no such curve, though single readings can be large; an effect the other way counts as inactive or inconclusive. Potency is the fitted concentration of half-maximal effect.

SMILES | AmpC inh detg | AmpC inh no detg | SARS PLpro yeast | Sm TGR block | Pf growth 96h | Pf growth 48h
COc1ccc(S(=O)(=O)NCCN2CCOCC2)c(C)c1C | -19% | -9% | 0% | -2% | -11% | 16%
Cc1ccc(-c2cccc(NC(=O)C3C(C(=O)O)[C@@H]4C=C[C@H]3C4)c2)o1 (some centres not stated) | -6% | -16% | -1% | 20µM* | 6% | 0%
Cc1cc(=O)[nH]c(NCCO)n1 | 2% | -10% | -1% | -12% | 3% | -9%
O=C(NC1CCCCC1)C(c1ccccc1)N(C(=O)Cc1ccsc1)c1ccccc1 (configuration not stated) | -1% | -13% | -1% | -4% | 26% | -8%
Cc1cccc(C)c1NC(=O)CCS(=O)(=O)c1ccc2c(c1)n(C)c(=O)c(=O)n2C | -5% | · | · | -18% | · | ·
Cc1cc(C)c2cc3c(N)c(C(=O)N4CCc5ccccc5C4)sc3nc2c1 | 2% | 0.32µM* | 28% | -6% | ? | ?
CCOC(=O)C1=C(C)NC(=S)NC1c1ccc(-c2cccc(Cl)c2C)o1 (configuration not stated) | -8% | -55% | 6% | ? | 1% | ?
C=CCNC1=C(Cl)C(=O)N(c2ccccc2Cl)C1=O | ? | -28% | -6% | 45µM* | · | 3%
CCC1=Nc2cc(C(=O)O)ccc2Sc2ccccc21 | ? | -47% | 11% | -14% | ? | 9%
O=C(CSc1n[nH]c(-c2ccccn2)n1)Nc1ccccc1F | 1% | -20% | -2% | 0% | 10µM* | -11%
CCN(CC)S(=O)(=O)c1cc(NC(=O)c2ccc(Br)s2)ccc1C | 2% | -37% | 1% | 12% | 15µM* | ?
Cc1ccc(NC(=O)CCN2CCC(C)CC2)cc1 | 1% | -5% | -2% | -23% | 13µM* | 34%
COc1cc(-c2nc(Cn3nnc(C(=O)Nc4cc(C)cc(C)c4)c3C)c(C)o2)cc(OC)c1OC | 4% | · | · | -1% | · | ·
Cc1ccc(/C=C2/NC(=O)N(c3ccccc3)C2=O)o1 | -2% | -26% | -26% | 32µM* | -6% | 104%
O=C(c1ccc(CS(=O)c2ccccc2Cl)o1)N1CCOCC1 (configuration not stated) | 0% | -12% | 2% | 32µM* | -4% | 1%
Cc1ccc(S(=O)(=O)Nc2c(C)n(C)n(-c3ccccc3)c2=O)cc1C(=O)OCC(=O)N1CCCC(C)C1 (configuration not stated) | -1% | 63% | 8% | 9% | -29% | -15%
COc1ccc(S(=O)(=O)NCc2cccnc2)cc1C(=O)Nc1ccccc1 | -10% | 13% | -4% | 0% | 10µM* | -14%
CCN(C(=O)CCS(=O)(=O)c1cccc2nsnc12)c1cccc(C)c1 | -8% | -2% | 10% | ? | -5% | -17%
COc1ccc(OC)c(NC(=O)Cn2c(-c3ccc(Cl)cc3)noc2=O)c1 | 0% | -11% | 8% | 5% | 173% | 4.1µM*
CC(=O)Nc1ccc2c(c1)OCO2 | -11% | 0%[11.4 µM] | 0% | -3% | 1% | 1%
CC(C)C(c1nnnn1Cc1ccccc1)N1CCN(Cc2ccc3c(c2)OCO3)CC1 (configuration not stated) | -7% | 24% | -2% | 0% | 38% | ?
CC1(C)OC(=O)C=C[C@]2(C)[C@H]3CC[C@@]4(C)[C@H](C(=O)O)OC(=O)[C@H]5O[C@]54[C@]3(C)C(=O)C[C@@H]12 | 5% | -5% | 14% | 5% | 17% | 10%
Oc1ccc(C2CNCc3sccc32)cc1O (configuration not stated) | ? | -30% | · | 35µM* | ? | 13µM*
CC(C)c1ccc2oc(-c3cccc(NC(=O)c4ccc5c(c4)OCCO5)c3)nc2c1 | 7% | · | · | -3% | · | ·
Cc1ccccc1NC(=O)CSc1nnc(CNC(=O)c2ccco2)n1C | -1% | 30% | 0% | 1% | ? | -2%
SMILES | AmpC inh detg | AmpC inh no detg | SARS PLpro yeast | Sm TGR block | Pf growth 96h | Pf growth 48h
CCCCn1c(=S)[nH]c2ccc(N3CCOCC3)cc2c1=O | 8% | -28% | 0% | -3% | 8.3µM* | ?
COc1ccc(NC(=O)CCn2c(=O)c3cccn3c3ccccc32)c(OC)c1 | ? | -5% | -6% | 0% | 12µM* | ?
O=S(=O)(/C=C/c1ccccc1)N1CCN(c2nc(-c3ccccc3)nc3ccccc23)CC1 | -4% | -38% | -5% | 5% | 12µM* | ?
CCc1c(C)c(C#N)c2nc3ccccc3n2c1NCCN(C)C | 2% | -15% | -9% | ? | -11% | 9.3µM*
CCC1=Nc2cc(C(=O)NCC3CCCO3)ccc2Sc2ccc(Cl)cc21 (configuration not stated) | 5% | 129% | 1% | 8% | ? | ?
Cc1ccc(-c2ccc(CCC(=O)O)n2Cc2ccco2)cc1 | -1% | -49% | -3% | 35µM* | ? | ·
CCOC(=O)c1c(C)[nH]c(C)c1S(=O)(=O)N1CCC(C(=O)Nc2ccccc2CC)CC1 | 3% | · | · | 0% | · | ·
O=C(CN1C(=O)COc2ccc(S(=O)(=O)N3CCOCC3)cc21)N1CCN(c2ccc(F)cc2)CC1 | -5% | · | · | -5% | · | ·
Cc1ccc(C)c(N2CCN(C(=O)c3cc(S(=O)(=O)N4CCC(C)CC4)cn3C)CC2)c1 | -4% | · | · | 2% | · | ·
N#CCC(=O)Nc1ccc(C(=O)OCC(=O)Nc2cccc(C(F)(F)F)c2)cc1 | ? | 16µM* | -2% | -9% | -3% | -1%
Cc1cc(NC(=O)c2ccc(NC(=O)C(C)Oc3ccccc3)cc2)no1 (configuration not stated) | 0% | -32% | 25% | -10% | · | 6.6µM*
Cc1ccc(C(=O)n2ncn(C)c2=S)cc1 | 2% | -22% | -1% | 18µM* | 11% | 0%
Cc1ccc(Cn2cc(C(=O)c3ccc(F)cc3)c(=O)c3cc4c(cc32)OCO4)cc1 | -13% | · | · | -9% | · | ·
COc1ccc(C(=O)NCC(c2ccco2)N2CCc3ccccc32)c(OC)c1 (configuration not stated) | -14% | -22% | -3% | 0% | 13µM* | 12µM*
N#CCC(=O)Nc1ccc(C(=O)OCC(=O)C23CC4CC(CC(C4)C2)C3)cc1 | 0% | -35% | 3% | 3% | ? | 13µM*
Cc1cccc2cc(COC(=O)c3ccccc3)c(=O)[nH]c12 | -11% | -13% | -7% | 0% | -7% | 17%
